Active and inactive are the calls of the source.
Tests used:
[1] = A549 cell viability effects, profiling panel, calcein-AM fluorescence, 48 h, basal (AID 1162); conditions: higher = more signal
[2] = adipocyte viability effects, profiling panel, cell-based, 3T3-L1 adipocytes, calcein-AM fluorescence, 48 h, basal (AID 1163); conditions: 3T3-L1 adipocytes viability, higher = more signal
[3] = HepG2 cell viability effects, profiling panel, calcein-AM fluorescence, 48 h, basal (AID 1164); conditions: higher = more signal
[4] = MM1S cell viability effects, profiling panel, calcein-AM fluorescence, 48 h, basal (AID 1165); conditions: higher = more signal;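 further: viability of MM1S multiple myeloma cells under basal unstimulated conditions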
[5] = basal RPMI8226 viability, no added stimulus, profiling panel, cell-based, calcein-AM fluorescence, 48 h, PK04 Diversity Set (AID 1166); conditions: RPMI8226 myeloma viability, higher = more signal;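 further: cells grown under basal conditions without added stimulus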
[6] = basal HepG2 mitochondrial membrane potential changes, profiling panel, cell-based, JC-1 fluorescence, 24 h, 100 nL compound (AID 1167); conditions: higher = more signal
[7] = basal 3T3-L1 adipocyte mitochondrial potential changes, profiling panel, cell-based, JC-1 fluorescence, 3T3-L1 adipocytes, 24 h, 100 nL compound (AID 1168); conditions: JC-1 mitochondrial fluorescence, higher = more signal, called active from +8 up or from −8 down
[8] = basal RPMI8226 mitochondrial membrane potential changes, profiling panel, cell-based, JC-1 fluorescence, 24 h, 100 nL compound (AID 1169); conditions: RPMI8226 myeloma, JC-1 mitochondrial potential fluorescence, higher = more signal
[9] = basal MM1S mitochondrial membrane potential changes, profiling panel, cell-based, JC-1 fluorescence, 24 h, 100 nL compound (AID 1170); conditions: higher = more signal
[10] = A549 lung cancer cell viability effects, profiling panel, resazurin fluorescence, 24 h, PK04 Diversity Set (AID 1171); conditions: higher = more signal, called active from +8 up or from −8 down
Further: test concentration not given here.

Row | Compound | z-score [1] | z-score [2] | z-score [3] | z-score [4] | z-score [5] | z-score [6] | z-score [7] | z-score [8] | z-score [9] | z-score [10]
1 | C[C@@H]1NC(=O)C([C@@H](C)OCc2ccccc2)NC(=O)[C@@]23C(=O)N[C@@H](Cc4ccccc4)C2[C@H](C)[C@@]2(C)O[C@H]2C3/C=C/C/C=C\CNC1=O (stereo not given in full) | -0.405 | 0.387 | -0.448 | -0.129 | -1.1 | -0.121 | 0.782 (inactive) | 0.514 | 0.186 | -0.0746 (inactive)
2 | O=C(NCc1ccccc1)[C@@H]1c2ccccc2C(=O)N(Cc2ccc(OC(F)(F)F)cc2)[C@H]1c1ccc(CO)cc1 | 1.29 | 0.711 | 0.77 | -0.279 | 0.473 | 2.44 | -0.602 (inactive) | -0.728 | 0.809 | 1.39 (inactive)
3 | COC(=O)C[C@H]1O[C@@]2(C[C@@H]1[Si](C)(C)C)C(=O)N(C)c1ccccc12 | 0.904 | 0.69 | 0.606 | 0.561 | -0.356 | 1.23 | 0.63 (inactive) | -1.09 | 0.965 | 0.543 (inactive)
4 | CC=CC(O)C1C=CC2C(=O)NC(=O)C2N1Nc1ccc(Cl)cc1Cl (stereo not given) | -1.54 | -0.883 | -1.14 | -0.866 | -0.624 | -2.04 | -1.04 (inactive) | 0.501 | -0.446 | -0.458 (inactive)
5 | C=CCOC(=O)[C@@H]1[C@H]2C(=O)O[C@H](c3ccccc3)[C@H](c3ccccc3)N2[C@H](c2ccc(OCCOC(=O)[C@H]3C[C@H]4C(=O)NCC(=O)N4[C@H]3c3cccc(OCCO)c3)cc2)[C@@]12C(=O)Nc1ccc(I)cc12 | -0.175 | -0.407 | 0.946 | 0.464 | -0.785 | -1.05 | 1.44 (inactive) | -0.632 | -1.27 | 0.169 (inactive)
6 | [N-]=[N+]=Nc1ccccc1[C@H]1OC(c2ccc(OCCCO)cc2)=N[C@@]1(Cc1ccccc1)C(=O)NCC(O)CO (stereo not given in full) | -0.761 | 0.405 | -0.629 | -1.5 | -2.2 | 0.854 | 0.291 (inactive) | -0.925 | -1 | -0.949 (inactive)
7 | NC(=O)NCC#Cc1ccc2c(c1)[C@]1(C(=O)N2)[C@H](c2ccc(OCCO)cc2)N2[C@H](c3ccccc3)[C@H](c3ccccc3)OC(=O)[C@H]2[C@@H]1C(=O)NC[C@H](O)c1ccccc1 | 0.192 | 0.326 | 0.013 | 0.405 | 0.847 | -1.4 | -0.0754 (inactive) | -0.538 | 0.207 | 0.401 (inactive)
8 | CN(C)CCCC[C@@H]1NC(=O)[C@@H]2C[C@H](C(=O)NCCCCCCNC(=O)CS)[C@H](c3ccc(O)cc3)N2C1=O | -0.121 | -0.145 | 0.548 | -0.0172 | 0.381 | -0.175 | 0.207 (inactive) | -0.223 | -0.136 | 0.579 (inactive)
9 | O=C(NCc1ccccc1)[C@@H]1c2ccccc2C(=O)N(Cc2cc(C(F)(F)F)cc(C(F)(F)F)c2)[C@H]1c1ccc(CO)cc1 | -0.108 | 1.79 | -0.139 | 0.635 | -0.487 | 1.45 | 0.125 (inactive) | -0.586 | -1.15 | -0.281 (inactive)
10 | COc1ccc(NN2C(C(O)c3ccc(I)cc3)C=CC3C(=O)N(C4CCCCC4)C(=O)C32)cc1 (stereo not given) | -0.302 | -0.971 | 0.181 | -1.06 | 0.295 | 0.126 | 0.0889 (inactive) | 0.0764 | -1.65 | 1.47 (inactive)
11 | CCOC(=O)C1=CC[C@@H](c2ccc(OC)cc2)N(S(=O)(=O)c2ccc(C)cc2)[C@H]1c1ccc(C)cc1 | -0.35 | -1.09 | 0.65 | 0.632 | 0.583 | 2.39 | -0.717 (inactive) | 0.859 | -0.897 | 0.302 (inactive)
12 | COc1ccc([Si](C)(C)[C@H]2[C@H](CC(=O)N3CCC[C@H]3CO)O[C@@]3(C(=O)N(Cc4ccc(N5CCCCC5=O)cc4)c4ccccc43)[C@@H]2C)cc1 | -0.288 | 0.954 | -0.531 | -1.74 | -3.5 | 3.5 | -0.774 (inactive) | -1.02 | -0.184 | -0.421 (inactive)
13 | COc1ccc([Si](C)(C)[C@H]2[C@H](CCO)O[C@@]3(C(=O)N(Cc4cccc(N5C(=O)c6ccccc6Oc6ccccc65)c4)c4ccccc43)[C@@H]2C)cc1 | -1.24 | 0.508 | -4.22 | -2.87 | -4.3 | -0.19 | 2.27 (inactive) | -1.03 | -1.84 | -2.25 (inactive)
14 | CO[C@H]1O[C@H](CO)[C@@H](OC(=O)Nc2ccccc2)[C@H](OC(=O)Nc2ccccc2)[C@H]1OC(=O)Nc1ccccc1 | -1.27 | 0.416 | -1.92 | -0.77 | -3.14 | 0.292 | 0.0293 (inactive) | -0.77 | -1.06 | -3.04 (inactive)
15 | C=C(CCCC)C(=O)CC[C@@H](OC(=O)c1ccccc1-c1ccccc1C(=O)O)c1ccccc1OCCO | 1.54 | 2.03 | -0.29 | -3.39 | -3.95 | -0.688 | 0.306 (inactive) | -0.67 | -0.203 | 0.573 (inactive)
16 | CN(C)C(=O)[C@@]1(Cc2ccccc2CN=[N+]=[N-])COC(c2ccc(OCCCO)cc2)=N1 | -0.113 | 0.442 | 0.0407 | -3.51 | -2.76 | 1.21 | 1.1 (inactive) | -1.08 | -1.65 | 0.0714 (inactive)
17 | CC(=O)c1ccc(C(O)C2C=CC3C(=O)N(c4ccccc4)C(=O)C3N2Nc2ccc(C(C)C)cc2)cc1 (stereo not given) | -0.301 | -1.69 | 0.123 | -1.1 | -0.994 | -2.03 | -1.56 (inactive) | -0.293 | -1.29 | -0.532 (inactive)
18 | C=C(CCCC)/C(=C/C[C@@H](OC(C)=O)c1ccc(CO)o1)c1cnc2ccccc2c1 | 0.159 | 1.04 | -0.042 | -1.56 | -1.52 | -0.462 | -0.583 (inactive) | -0.133 | -1.12 | -1.29 (inactive)
19 | CCOC(=O)C[C@H]1[C@H](OC(=O)Cc2ccc3c(c2)OCO3)[C@@H](NC(=O)c2ccc3ccccc3n2)c2cc(OCCCO)ccc2N1C(=O)Cc1ccc(OC)cc1 | 0.703 | 0.867 | 1.03 | 0.406 | -0.603 | 2.42 | -0.115 (inactive) | 0.167 | -0.882 | -0.64 (inactive)
20 | CC(C)(C)N1CC=CC23O[C@@H]4/C=C\CCCOC(=O)C4[C@H]2C(=O)N(CCCO)[C@@H]3C1=O (stereo not given in full) | -0.377 | 1.1 | 0.0723 | -0.112 | -0.0698 | -0.794 | 0.822 (inactive) | 0.233 | 0.229 | 0.114 (inactive)
21 | O=C(NCCN1CCOCC1)[C@@H]1c2ccccc2C(=O)N(Cc2ccc(OC(F)(F)F)cc2)[C@H]1c1ccc(CO)cc1 | 3.01 | 1.04 | 0.113 | 0.0559 | -0.231 | 2.31 | 0.229 (inactive) | 1.04 | 0.745 | 0.614 (inactive)
22 | COc1ccc(CCNC(=O)[C@@H]2c3ccccc3C(=O)N(Cc3ccccc3OC)[C@H]2c2ccc(CO)cc2)cc1 | 0.41 | -0.219 | -0.147 | -0.147 | 0.245 | 1.22 | -0.822 (inactive) | -0.167 | -0.42 | 1.58 (inactive)
23 | COCCCNC(=O)[C@@]1(Sc2ccc(C)cc2)CC(=O)N(Cc2ccccc2C(F)(F)F)[C@@H]1c1ccc(CO)cc1I | -0.172 | 0.224 | 0.245 | -3.18 | -2.36 | -0.33 | -0.101 (inactive) | -0.339 | -1.33 | -0.731 (inactive)
24 | O=C1C[C@@](C(=O)O)(c2ccc([N+](=O)[O-])cc2)[C@@H](c2ccc(CO)cc2)N1C1CCCCC1 | 0.903 | -0.0886 | -0.28 | -1.43 | -2.67 | 0.969 | -1.22 (inactive) | -0.145 | -0.247 | 0.361 (inactive)
25 | COC(=O)[C@H](Cc1ccccc1)N1CC2=CCCC=C[C@@H]2[C@H]1[C@H](O)Cc1ccccc1 | -0.183 | -0.635 | 0.244 | -3.12 | -1.41 | -0.866 | -0.116 (inactive) | -1.16 | -0.746 | 0.705 (inactive)
26 | COCCCNC(=O)[C@@H]1c2ccccc2C(=O)N(Cc2ccc(OC(F)(F)F)cc2)[C@H]1c1ccc(CO)cc1 | 0.927 | -0.704 | 0.198 | -0.0583 | 0.317 | 1.75 | -0.436 (inactive) | -0.604 | -0.29 | 0.469 (inactive)
27 | CN(C)CCCC[C@@H]1NC(=O)[C@@H]2C[C@H](C(=O)NCCCCCN)[C@H](c3cccc(OCCO)c3)N2C1=O | 2.2 | 0.494 | 1.44 | -0.0351 | 0.891 | 1.63 | -1.03 (inactive) | -0.891 | 0.697 | 1.08 (inactive)
28 | COC(=O)C1(Cc2ccccc2)C=C2C(=C(C)C(=O)C2C)CN1 (stereo not given) | -0.865 | 0.45 | 0.159 | 0.232 | 0.213 | -0.237 | -0.046 (inactive) | 0.151 | -0.762 | -1.21 (inactive)
29 | COc1ccccc1CN1C(=O)c2ccccc2[C@](Cc2ccccc2I)(C(=O)NCC(C)C)[C@@H]1c1ccc(CO)cc1 | 1.26 | 0.297 | 2.05 | -0.746 | -0.458 | 1.41 | -0.808 (inactive) | -0.38 | -0.257 | 0.41 (inactive)
